Potency data for 33 compounds are collected here from PubChem BioAssay (Tox21).

Inconclusive results are not listed. Active and inactive are the calls of the source. Unless noted, calls come from the whole dose curve; as a rule, active = well fitted curve in the direction sought with a large enough effect in the repeat runs; inconclusive = weak or mixed curves; inactive = no such curve, though single readings can be large; an effect the other way counts as inactive or inconclusive.

Assay [1] can be described thus: A CellTox Green Cytotoxicity Assay to monitor cytotoxicity in HepG2 cells - 8 hour (AID 1224890). Note: nearly all actives have a fitted effect of over 45% in size. The gist of the method:
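Real-time cytotoxicity: fluorescence of a cell-impermeant cyanine dye binding DNA of dead HepG2 cells, measured repeatedly (0–40 h) during compound exposure at 37 C. Cells seeded 600/well with reagent, dosed after 5 h.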

The nature of assay [2]: qHTS assay to identify small molecule antagonists of the estrogen receptor alpha (ER-alpha) signaling pathway using the BG1 cell line in the presence of 0.1 nM 17-beta-estradiol - cell viability counter screen (AID 1259241). Note: nearly all actives have a fitted effect of over 40% in size. Summed up:
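Estradiol-stimulated (0.1 nM) VM7Luc4E2 cells exposed to compounds 22 hr; viability measured by fluorescence of cleaved CellTiter-Fluor substrate after 30 min.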
In general terms: qHTS replaces the single test concentration by a dilution series.

Assay [3] in a line: qHTS assay to identify small molecule antagonists of the androgen receptor (AR) signaling pathway using the MDA cell line in the presence of 0.5 nM R1881 - cell viability counter screen (AID 1259242). Note: nearly all actives have a fitted effect of over 45% in size. The gist of the method: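 Live-cell protease activity was measured by CellTiter-Fluor fluorescence after 30 min. Before that, MDA-kb2 MMTV-luciferase cells had 16 hr at 37C without CO2, exposed to test compounds and 0.5 nM R1881 final.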

Assay [4] in a line: qHTS assay to identify small molecule HDAC inhibitors (AID 1259364). Note: nearly all actives have a fitted effect of over 45% in size. Summed up: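 Luminescence read after 30 min room-temperature HDAC-Glo incubation measures cellular class I/II HDAC activity. Compounds were applied for 2 hr at 37 C to HCT-116 wild-type cells seeded the day before.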
Assay [5] is described as follows: qHTS assay to identify small molecule HDAC inhibitors - cell viability counter screen (AID 1259365). Note: nearly all actives have a fitted effect of over 50% in size. The gist of the method:
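After overnight seeding at 1,500 cells per well, wild-type HCT-116 cultures took up compounds in DMSO for 2hr at 37 C. Viable cell content came from luminescence with CellTiter-Glo.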

Assay [6] is described as follows: qHTS assay to identify small molecule agonists of the sonic hedgehog signaling (Shh) pathway - cell viability counter screen (AID 1259366). Note: nearly all actives have a fitted effect of over 50% in size. Summed up:
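Same-well cytotoxicity read. Gli1-Luc reporter 3T3 cells; compounds 24hr, 37C/5% CO2; CellTiter-Fluor fluorescence.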

Assay [7] can be described thus: qHTS assay to identify small molecule antagonists of the sonic hedgehog signaling (Shh) pathway - cell viability counter screen (AID 1259367). Note: nearly all actives have a fitted effect of over 55% in size. The gist of the method: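 Tox21 library chemicals were tested on a Gli1-Luc NIH/3T3 clone (2,000 cells/well) stimulated by conditioned medium; viability was quantified as fluorescence from CellTiter-Fluor reagent added at 23 hr.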

The target of assay [8] is Androgen receptor (Homo sapiens) (UniProt P10275). Briefly: qHTS assay to identify small molecule antagonists of the androgen receptor (AR) signaling pathway using the MDA cell line in the presence of 0.5 nM R1881 (AID 1259243). Note: nearly all actives have a fitted effect of over 50% in size. The gist of the method:
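Luminescent reporter readout (ONE-Glo, 30 min, room temperature) after 16 hr co-treatment of MDA-kb2 cells with test compounds and 0.5 nM R1881 final, at 37C without CO2. The MMTV-driven luciferase responds to both AR and GR.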

The target of assay [9] is Estrogen receptor (Homo sapiens) (UniProt P03372). Put plainly: qHTS assay to identify small molecule antagonists of the estrogen receptor alpha (ER-alpha) signaling pathway using the BG1 cell line in the presence of 0.1 nM 17-beta-estradiol (AID 1259244). Note: nearly all actives have a fitted effect of over 50% in size. Summed up: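 Luciferase luminescence (ONE-Glo, 30 min at room temperature) was read after 22 hr at 37C exposure to compounds plus 17beta-estradiol at 0.1 nM final. Cells were VM7Luc4E2 with endogenous ER-alpha and an ERE-driven luciferase, pre-cultured 5 days in hormone-depleted medium.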
Sequence of Estrogen receptor (Homo sapiens) (P03372 whole entry, looked up): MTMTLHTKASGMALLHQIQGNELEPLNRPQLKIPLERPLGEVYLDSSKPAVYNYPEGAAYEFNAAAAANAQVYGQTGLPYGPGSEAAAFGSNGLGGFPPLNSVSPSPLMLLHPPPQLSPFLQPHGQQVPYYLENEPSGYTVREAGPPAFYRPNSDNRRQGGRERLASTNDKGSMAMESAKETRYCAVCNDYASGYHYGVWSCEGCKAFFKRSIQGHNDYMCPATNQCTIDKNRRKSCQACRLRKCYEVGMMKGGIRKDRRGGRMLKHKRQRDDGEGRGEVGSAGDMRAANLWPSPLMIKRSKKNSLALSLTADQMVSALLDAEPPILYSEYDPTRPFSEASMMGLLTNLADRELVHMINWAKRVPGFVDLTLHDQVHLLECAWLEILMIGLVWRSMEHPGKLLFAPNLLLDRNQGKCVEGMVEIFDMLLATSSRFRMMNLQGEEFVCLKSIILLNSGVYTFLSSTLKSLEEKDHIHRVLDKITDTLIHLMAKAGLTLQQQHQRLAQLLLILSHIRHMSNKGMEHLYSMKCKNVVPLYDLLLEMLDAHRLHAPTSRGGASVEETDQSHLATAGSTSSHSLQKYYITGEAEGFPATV

The nature of assay [10]: qHTS assay to identify small molecule phospholipidosis (PLD) inducers (AID 1259344; active = well fitted curve in the direction sought with a large enough effect; an effect the other way counts as inactive or inconclusive). The gist of the method:
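Image-based: LipidTOX Red pit count/intensity per well and per cell; HepG2, 24 h compound at 37 C, PFA fixation, Hoechst counterstain.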
Potency is the fitted concentration of half-maximal effect.

Sequence of Androgen receptor (Homo sapiens) (P10275 whole entry, looked up): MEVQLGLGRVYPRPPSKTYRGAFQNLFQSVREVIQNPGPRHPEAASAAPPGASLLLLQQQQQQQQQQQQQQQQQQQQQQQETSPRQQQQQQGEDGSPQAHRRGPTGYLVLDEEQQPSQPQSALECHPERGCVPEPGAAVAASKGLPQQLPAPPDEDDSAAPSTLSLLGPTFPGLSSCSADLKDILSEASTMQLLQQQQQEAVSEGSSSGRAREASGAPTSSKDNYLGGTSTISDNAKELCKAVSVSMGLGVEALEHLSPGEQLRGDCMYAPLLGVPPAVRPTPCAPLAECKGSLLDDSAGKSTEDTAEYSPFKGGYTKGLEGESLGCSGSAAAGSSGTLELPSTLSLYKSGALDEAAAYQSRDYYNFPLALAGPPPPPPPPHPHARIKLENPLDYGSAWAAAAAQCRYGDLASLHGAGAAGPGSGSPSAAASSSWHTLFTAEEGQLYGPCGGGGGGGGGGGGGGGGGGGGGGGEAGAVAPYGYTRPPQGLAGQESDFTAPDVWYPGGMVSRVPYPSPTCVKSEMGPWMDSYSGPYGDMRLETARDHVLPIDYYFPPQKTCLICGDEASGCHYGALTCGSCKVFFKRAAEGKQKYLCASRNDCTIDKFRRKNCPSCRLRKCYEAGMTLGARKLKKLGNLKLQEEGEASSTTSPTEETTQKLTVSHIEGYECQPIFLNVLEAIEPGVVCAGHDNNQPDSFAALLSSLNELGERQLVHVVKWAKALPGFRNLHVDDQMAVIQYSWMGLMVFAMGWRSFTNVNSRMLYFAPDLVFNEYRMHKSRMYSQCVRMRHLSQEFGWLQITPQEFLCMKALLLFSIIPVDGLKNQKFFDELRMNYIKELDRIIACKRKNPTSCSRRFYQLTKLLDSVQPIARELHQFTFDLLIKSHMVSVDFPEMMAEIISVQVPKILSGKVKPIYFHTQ

With `CCOC(=O)c1ccccc1C(=C1C=C(Br)C(=O)C(Br)=C1)c1cc(Br)c(O)c(Br)c1`, the Potency result in assay [1], in [2], in [3], in [4], in assay [5] and in assay [6] was “inactive” in each case. Further, the Potency entry in assay [7] was “inactive”.

Take `CC(C)(C)C(=O)C(=O)O`: the Potency entry in [1], in assay [2], in assay [3], in assay [4], in [5] and in assay [6] was “inactive” throughout. In addition, the Potency entry in assay [7] was “inactive”.

With `O=C1CCCCCCCCCCOCCCCO1`, the Potency result in [1], in assay [2], in [3], in assay [4], in assay [5] and in assay [6] was “inactive” in each case. For the same compound, the Potency entry in assay [7] is “inactive”.

As for `Cc1cccc(O)c1N`, the Potency entry in assay [1] and in assay [3] was “inactive” each time. The Potency in assay [2] and in assay [7] was 61.8 µM (active) in each case.

Consider `Cc1ccc(OC(=O)c2ccccc2O)cc1`, for which the Potency result in assay [1], in assay [2], in [3], in assay [5], in [6] and in assay [7] was “inactive” in each case. Moreover, in assay [4], the Potency was 15.4 µM (active).

With `COc1ccc(OC(=O)N(CC(=O)O)Cc2ccc(OCCc3nc(-c4ccccc4)oc3C)cc2)cc1`, the Potency entry in assay [1], in assay [2], in assay [3], in [4], in assay [5] and in [6] was “inactive” in each case. Further, the Potency result in assay [7] is “inactive”.

Take `Clc1cc(Cl)nc(Cl)n1`: the Potency result in assay [1], in assay [2], in [3], in assay [4], in assay [5] and in [6] was “inactive” throughout. The Potency result in [7] was “inactive”.

Take `C(=C\c1ccccc1)/c1ccccc1`: the Potency result in assay [1], in [2], in assay [3], in [5], in assay [6] and in [7] was “inactive” throughout.

Regarding `CC(C)C(O)(c1ccc(OC(F)(F)F)cc1)c1cncnc1` (stereo not given), the Potency result in assay [1], in assay [2], in [3], in assay [4], in [6] and in assay [7] was “inactive” each time.

Turning to `CC(C)(c1ccccc1)c1ccccc1`, the Potency entry in assay [1], in assay [2], in assay [3], in assay [4], in [6] and in assay [7] was “inactive” in each case.

Consider `CCCCCCCCCI`, for which the Potency result in [1], in assay [2], in assay [3], in [4], in assay [5] and in [6] was “inactive” throughout. Moreover, the Potency entry in assay [7] is “inactive”.

Turning to `CCCCCC#CC(=O)OC`, the Potency result in assay [1], in assay [2], in assay [3], in assay [4], in [5] and in [6] was “inactive” each time. In assay [7], the Potency result is “inactive”.

Consider `CCc1ccccc1`, for which the Potency entry in assay [1], in assay [2], in assay [3], in assay [4], in assay [5] and in [6] was “inactive” each time. Also, the Potency entry in [7] was “inactive”.

`c1ccc2c(c1)CCc1ccccc1N2`: the Potency result in assay [1], in assay [2], in assay [3], in [5], in assay [6] and in assay [7] was “inactive” each time.

For the compound `CC1=C(CC=O)C(C)(C)CCC1`, the Potency entry in assay [1], in [2], in assay [3], in assay [4], in [5] and in [6] was “inactive” each time. Besides, the Potency result in [7] was “inactive”.

Take `OCCN1CCN(CCCN2c3ccccc3Sc3ccc(Cl)cc32)CC1`: the results for the Potency in assay [1], in [6] and in [7] were 23.9 µM (active), 13.3 µM (active) and 13.3 µM (active), respectively. For the same compound, the Potency result in assay [2], in assay [3], in [4] and in assay [5] was “inactive” throughout.

In the case of `CCOC(=O)/C=C/C(=O)OCC`, the Potency entry in [1], in [2], in assay [3], in [4], in assay [5] and in [6] was “inactive” throughout. The Potency entry in assay [7] was “inactive”.

For `c1csc(SSc2cccs2)c1`, the Potency entry in [1], in [2], in assay [3], in assay [4] and in assay [5] was “inactive” each time. Besides, the Potency in assay [6] and in [7] was 43.3 µM (active) each time.

Regarding `CCC1CO1` (stereo not given), the Potency entry in assay [1], in assay [2], in assay [3], in [4], in assay [5] and in assay [6] was “inactive” throughout. In assay [7], the Potency entry was “inactive”.

In the case of `CCOC(=O)c1ccc(I)cc1`, the Potency entry in [1], in [2], in assay [3], in assay [6] and in [7] was “inactive” each time.

For `CC(C)(C)CC(=O)OCC(=O)[C@@]1(O)CC[C@H]2[C@@H]3CCC4=CC(=O)C=C[C@]4(C)[C@H]3[C@@H](O)C[C@@]21C`, the Potency result in assay [1], in assay [2], in [3], in assay [4], in assay [5] and in assay [7] was “inactive” each time.

`O=C1c2ccccc2C(=O)N1CCc1noc(-c2ccc(CN3CCCCCC3)s2)n1`: the Potency in assay [1] was 31.8 µM (active). Further, the Potency result in [2], in [3], in assay [5], in assay [6] and in [7] was “inactive” throughout.

As for `CC(=O)Nc1cc(S(=O)(=O)O)cc2cc(S(=O)(=O)O)c(N=Nc3ccccc3)c(O)c12`, the Potency result in assay [1] and in assay [4] was “inactive” throughout. Also, the Potency in assay [2] was 19.3 µM (active); in assay [3], 27.3 µM (active); in [6] it was 27.3 µM (active); in [7] it was 24.3 µM (active).

As to `CCCCCCCCCCCCCCN(CCO)CCO`, the Potency was 54.9 µM (active) in [1], 48.6 µM (active) in assay [3] and 61.1 µM (active) in assay [6]. For the same compound, the Potency result in [2], in assay [4], in assay [5] and in assay [7] was “inactive” in each case.

For the compound `Brc1cc(Br)c(Oc2cc(Br)c(Br)cc2Br)cc1Br`, the Potency result in assay [1], in assay [2], in assay [3], in [4], in assay [6] and in assay [7] was “inactive” in each case.

Turning to `CC1=C(Br)C(=O)C(Br)=C/C1=C(/c1ccccc1S(=O)(=O)O)c1cc(Br)c(O)c(Br)c1C`, the Potency result in [1] is “inactive”. Further, the Potency was 18.6 µM (active) in [2]; 18.6 µM (active) in assay [3]; 18.6 µM (active) in [5]; 18.6 µM (active) in [6]; 20.8 µM (active) in assay [7].

With `CCOc1ccc(Cc2nccc3cc(OCC)c(OCC)cc23)cc1OCC`, the Potency entry in assay [1], in [2], in assay [10], in [4], in assay [5] and in assay [6] was “inactive” each time. For the same compound, the Potency entry in [7] is “inactive”. For the same compound, the Potency in assay [8] is 10.6 µM (active); in [9], 8.41 µM (active).

On to `O=C1c2ccccc2C(=O)C1(O)O`, for which the Potency entry in assay [1], in assay [2] and in assay [3] was “inactive” in each case. Besides, in assay [7], the Potency was 54.8 µM (active).

For the compound `COc1cc(Nc2c(C#N)cnc3cc(OCCCN4CCN(C)CC4)c(OC)cc23)c(Cl)cc1Cl`, the Potency result in [2], in assay [10], in assay [5] and in assay [7] was “inactive” each time. Besides, the Potency in assay [3] and in [6] was 29.8 µM (active) in each case.

With `Cc1cc(O)ccc1O`, the Potency result in assay [1], in assay [3] and in [5] was “inactive” throughout. Further, the Potency in assay [6] was 13.8 µM (active).

On to `Nc1nc2ccc([N+](=O)[O-])cc2s1`, for which the Potency was 49 µM (active) in assay [1] and 6.86 µM (active) in [8]. Further, the Potency result in [10] and in [5] was “inactive” throughout.

In the case of `Nc1ccc(N=Nc2ccccc2)c(N)c1`, the Potency entry in assay [1] and in assay [9] was “inactive” each time. Besides, the Potency in assay [2] was 26.7 µM (active); in [4], 1.5 µM (active).

As to `C[C@@H]1CN(CCCn2c3ccccc3c3ccccc32)C[C@H](C)N1`, the Potency result in assay [2], in assay [4] and in assay [5] was “inactive” each time. Moreover, the results for the Potency in assay [10], in [6] and in [7] were 10 µM (active), 33.5 µM (active) and 33.5 µM (active), respectively.
